According to the supplement of paper PMC10338343:
± gives the standard deviation.

Key:
[1] = tested on: MILI (PIWIL2) piRISC loaded with piRNA #1 (26 nt); assay: pre-steady-state target cleavage rate (min^-1); guide: piRNA #1 5'p-UGAGGUAGUAGGUUGUAUAGUAUCCA; higher = faster piRNA-guided slicing of the target; conditions: auxiliary factor: 500 nM mouse GTSF1
Procedure, shortened: (§1)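 The method was Cleave-'n-Seq, in which uncleaved targets from a transcribed, DNA-blocked target RNA library were sequenced after exposure to active affinity-purified piRISC carrying one synthetic guide, with or without GTSF1 partner protein. Reactions contained 0.1 nM library, 1 nM piRISC and, where present, 500 nM GTSF1 in HEPES–potassium acetate buffer at 33 °C for 0–8 or 0–960 min. Reads were normalised to depth and to weakly complementary targets, three trials were pooled, and k3 was capped at 0.0001 min^-1. The pre-steady-state cleavage rate came from a burst-and-steady-state fit.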

[2] = tested on: EfPiwi piRISC loaded with piRNA #1 (26 nt); assay: pre-steady-state target cleavage rate (min^-1); auxiliary factor: 500 nM Ephydatia muelleri Gtsf1; guide: piRNA #1 5'p-UGAGGUAGUAGGUUGUAUAGUAUCCA; MIWI and MILI are mouse PIWI proteins and EfPiwi is from a freshwater sponge; tags in brackets are library labels; higher = faster piRNA-guided slicing of the target
Procedure, shortened: as §1

| Sequence | pre-steady-state target cleavage rate [1] | pre-steady-state target cleavage rate [2] |
| --- | --- | --- |
| GGAGAGGAUACUAUCACAACCUACUACCUCA | 0.136 ± 0.011 | 0.0777 ± 0.031 |
| GGAGACGAUACUAUUCAUCCUACUACCUCA | 0.264 ± 0.021 | 0.00763 ± 0.0036 |
| GGAGACGAUACUAUACAACCUACUAGCACA | 0.00848 ± 0.0055 | 0.00326 ± 0.0016 |
| GGAGACCUAACUAUACAACCUACUACCUCU [g2:g21:cont:t1U] | 0.152 ± 0.025 | 0.915 ± 0.29 |
| GGAGACGAUUCUAUAGAACCUACUACCUCA | 0.172 ± 0.012 | 0.00226 ± 0.0018 |
| GGAGACCAUAGUAUACAACCUACUACCUCA | 0.118 ± 0.012 | 0.022 ± 0.0084 |
| GGAGACCAUACUAUACAACCAUACUACCUCA | 0.0045 ± 0.0036 | 0.00431 ± 0.003 |
| GGAGACCUAUGUAUACAACCUACAACCACA | 0.0115 ± 0.0032 | < 0.0001 |
| GGAGAGGUUACUAUUCAACCUACUACCUCA | 0.164 ± 0.0098 | 0.00359 ± 0.0029 |
| GGAGACCAUACUAUACAACCUACUUACCUCA | 0.175 ± 0.017 | 0.00697 ± 0.0031 |
| GGAGAGGAUACAAAACAACCUACUACCUCA | 0.128 ± 0.013 | 0.00656 ± 0.0047 |
| GGAGACCAUACUAUACAACUACUACCUCA | 0.0423 ± 0.0075 | 0.00486 ± 0.0035 |
| GGAGACCAUACUAUACAACCUCACUACCUCA | 0.00609 ± 0.0028 | 0.0127 ± 0.0078 |
| GGAGUGGAUACUAAACAACCUACUACCUGA | 0.0827 ± 0.012 | 0.00228 ± 0.0017 |
| GGAGUGGUUACUUUACAACCUACUACCUCA | 0.162 ± 0.0089 | 0.00342 ± 0.0031 |
| GGAGUGGAAACUAUACAUCCUACUACCUCA | 0.275 ± 0.024 | 0.0101 ± 0.0045 |
| GGAGACCAUAUAUACAACCUACUACCUCA | 0.05 ± 0.0081 | 0.00541 ± 0.0043 |
| GGAGACCAUACUAUACAACCUACUACCUAA | 0.139 ± 0.015 | 0.0194 ± 0.0072 |
| GGAGACCAUACUAUACAACCUACUACCCUCA | 0.22 ± 0.024 | 0.00445 ± 0.0021 |
| GGAGAGGAUACUAUACAAGCAACUACCUCA | 0.00819 ± 0.0023 | 0.00405 ± 0.0022 |

| Sequence | pre-steady-state target cleavage rate [1] | pre-steady-state target cleavage rate [2] |
| --- | --- | --- |
| GGAGACGAAACUAUACAACGUACUACCUCA | 0.0174 ± 0.0054 | 0.00237 ± 0.0021 |
| GGAGACCUUACUAAACAACCUACUACCUCA | 0.112 ± 0.012 | 0.00463 ± 0.0036 |
| GGAGACCAUAGUAUACAACCUACUACGUCA | 0.0462 ± 0.0097 | 0.00463 ± 0.0028 |
| GGAGUGGAUACUAUACAACCUACUUCCUCA | 0.00401 ± 0.0017 | 0.00544 ± 0.0029 |
| GGAGACCAUACUAUACAACCUUCUACCUGA | 0.00324 ± 0.0032 | 0.00624 ± 0.0044 |
| GGAGACCUAUCUAUACAACCCACUACCUCA | 0.0169 ± 0.0041 | 0.00474 ± 0.0043 |
| GGAGACCAUACUAAACAACCUACUACCUCA | 0.153 ± 0.016 | 0.0127 ± 0.0048 |
| GGAGAGGAUACUAUACAACCUACUACGACA | 0.0606 ± 0.017 | 0.0044 ± 0.0023 |
| GGAGACGAUACUAUACAACCUACUACCUUCA | 0.194 ± 0.018 | 0.0163 ± 0.0063 |
| GGAGACCAUACCUAUACAACCUACUACCUCA | 0.152 ± 0.034 | 0.0273 ± 0.011 |
| GGAGUGGAUACUAUACAACCAUCUACCUCA | 0.00432 ± 0.0024 | 0.00525 ± 0.0023 |
| GGAGAGGAUACAAUACAACCUACUACCACA | 0.146 ± 0.015 | 0.00265 ± 0.0022 |
| GGAGAGAGAUACUAUACAACCUACUACCUCA | 0.201 ± 0.013 | 0.159 ± 0.057 |
| GGAGACGAUACUUUACAAGCUACUACCUCA | 0.235 ± 0.015 | 0.00342 ± 0.0026 |
| GGAGUGGAUAUUAUACAACCUACUACCUCA | 0.178 ± 0.0094 | 0.00879 ± 0.0043 |
| GGAGUGGAUACUAUACAUCCUACAACCUCA | 0.165 ± 0.014 | 0.00378 ± 0.0019 |
| GGAGUGGAUAGUAUACUACCUACUACCUCA | 0.113 ± 0.0097 | 0.00287 ± 0.0021 |
| GGAGACGAUAGAAUACAACCUACUACCUCA | 0.137 ± 0.013 | 0.00812 ± 0.0043 |
| GGAGUGGAUACUAUGACAACCUACUACCUCA | 0.188 ± 0.011 | 0.0114 ± 0.0053 |
| GGAGUGGAUACUAUACAACGCUACUACCUCA | 0.0044 ± 0.0029 | 0.00636 ± 0.003 |

| Sequence | pre-steady-state target cleavage rate [1] | pre-steady-state target cleavage rate [2] |
| --- | --- | --- |
| GGAGACGUUACUAUACAACCUUCUACCUCA | 0.00861 ± 0.0028 | 0.00871 ± 0.0043 |
| GGAGACCUUACUAUACAACCUAGUACCACA | 0.00907 ± 0.0036 | 0.00255 ± 0.0023 |
| GGAGAGGAUACUAUACAACCUACUACCUUA | 0.19 ± 0.018 | 0.204 ± 0.073 |
| GGAGACGAUACUAUACAACCUCACUACCUCA | 0.00413 ± 0.0033 | 0.0049 ± 0.0024 |
| GGAGACGAUACUAUACAACCAACUUCCUCA | 0.00374 ± 0.0027 | 0.00381 ± 0.0022 |
| GGAGACCUUACUAUACAACCUACUACCACA | 0.18 ± 0.018 | 0.00339 ± 0.0016 |
| GGAGAGGAAACUAUACAAGCUACUACCUCA | 0.179 ± 0.031 | 0.00403 ± 0.0014 |
| GGAGAGGAUAGUAUACAACCUUCUACCUCA | 0.00649 ± 0.004 | 0.00304 ± 0.0024 |
| GGAGUGGAUACAAUACAACCUACUACCUCA | 0.174 ± 0.0095 | 0.0165 ± 0.0068 |
| GGAGACGAUACUUUACAUCCUACUACCUCA | 0.257 ± 0.016 | 0.00465 ± 0.0027 |
| GGAGACCAUACUAUACAUCCUACUUCCUCA | 0.176 ± 0.03 | 0.00272 ± 0.0026 |
| GGAGAGCAUACAAUACAACCUACUACCUCA | 0.206 ± 0.017 | 0.00861 ± 0.0046 |
| GGAGACCUUACUAUACAACCAACUACCUCA | 0.00455 ± 0.0024 | 0.00528 ± 0.003 |
| GGAGACCAUUCUAUACAUCCUACUACCUCA | 0.235 ± 0.019 | 0.00435 ± 0.0029 |
| GGAGAGGAUACUAUGACAACCUACUACCUCA | 0.143 ± 0.013 | 0.102 ± 0.041 |
| GGAGACCUUACAAUACAACCUACUACCUCA | 0.146 ± 0.019 | 0.0117 ± 0.0048 |
| GGAGUGGAUACUAUACAACCUACUACCUCCA | 0.223 ± 0.011 | 0.274 ± 0.077 |
| GGAGACCAUACUAUACGACCUACUACCUCA | 0.0852 ± 0.016 | 0.0094 ± 0.0037 |
| GGAGUGGAUACUAUACAUCCUACUACCUCA | 0.267 ± 0.014 | 0.124 ± 0.044 |
| GGAGUGGAUACUAGUACAACCUACUACCUCA | 0.141 ± 0.011 | 0.175 ± 0.056 |
